Screens as filed in PubChem.
Most compounds without a hit are left out; they make up all but 0.3% or so of the library.
mcGAS inh: inhibitors of mouse cGAS; Q8C6L5; recombinant cGAS, Kinase-Glo ATP depletion luminescence; inhibition, % at 12.5 µM; hit rate 0.15% among 160,000; AID 1259399;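 note: 0% = negative control wells and 100% = reference inhibitor with no enzyme activity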
Target sequence (Q8C6L5 whole entry, looked up): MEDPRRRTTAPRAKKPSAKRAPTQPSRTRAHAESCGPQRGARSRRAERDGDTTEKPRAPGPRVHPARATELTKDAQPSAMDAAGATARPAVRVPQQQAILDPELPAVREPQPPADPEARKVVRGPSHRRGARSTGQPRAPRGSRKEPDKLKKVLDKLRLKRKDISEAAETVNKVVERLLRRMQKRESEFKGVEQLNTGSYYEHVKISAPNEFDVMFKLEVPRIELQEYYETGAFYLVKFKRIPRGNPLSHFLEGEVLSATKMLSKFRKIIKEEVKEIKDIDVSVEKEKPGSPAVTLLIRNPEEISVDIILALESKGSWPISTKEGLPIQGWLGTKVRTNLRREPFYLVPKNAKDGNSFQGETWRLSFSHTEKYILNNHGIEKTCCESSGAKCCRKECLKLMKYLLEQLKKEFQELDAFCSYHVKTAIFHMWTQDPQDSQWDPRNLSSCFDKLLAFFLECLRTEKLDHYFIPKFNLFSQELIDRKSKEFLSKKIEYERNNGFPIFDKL
hcGAS lum: human cGAS inhibition; Q8N884; hit rate 0.081% among 290,000; recombinant h-cGAS, ATP depletion, Kinase-Glo luminescence; inhibition, % at 12.5 µM;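 note: 0% = vehicle reaction and 100% = reaction without DNA for no activity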
NPYLR7 ag: mosquito NPYLR7 agonism; HEK293T NPYLR7/Galpha15, GCaMP6s calcium fluorescence; activation, % at 10 µM; hit rate 0.15% among 270,000; in the data active = activation above about 40%;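 note: 0% = vehicle and 100% = reference agonist at the receptor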
Starred values were filed as active, the others as inactive; . = not tested or not shown. Cut-off read from the data, not from the text of the source, unless noted: active = inhibition above about 40%; inactive = the rest.

SMILES	mcGAS inh	hcGAS lum	NPYLR7 ag
CCC(=O)Oc1ccc2c(c1)O/C(=C\c1ccco1)C2=O	80*	17	-1
COc1cc(NC(=O)C2CCC(c3ccccc3)N(C(=O)NCc3ccccc3)C2)cc(OC)c1 (stereo unspecified)	-5	-5	.
COc1ccc(OC)c(NS(=O)(=O)c2cc([N+](=O)[O-])ccc2C)c1	.	1	4
Cc1ccc(-n2nc(C(=O)NCC3CCCO3)c(=O)n(Cc3cccnc3)c2=O)cc1 (stereo unspecified)	-5	-6	18
CNC[C@H](O)c1ccc(O)c(O)c1	-3	-2	83*
O=C(CSc1cn(CC(=O)N2CCCCCC2)c2ccccc12)NC1CCCC1	-6	-6	42*
CCCCN=C(N)N=C(N)N	.	-7	-13
CC[n+]1c(C)cc(Cl)c2ccccc21	-5	-7	1
CCOC(=O)COc1cc2c(-c3cc4ccccc4o3)cc(=O)oc2cc1C	-6	-3	0
CCOC(=O)c1sc2nc(C(C)OC(=O)C3=COCCO3)[nH]c(=O)c2c1C (stereo unspecified)	.	-6	9
CC1(C)OC2c3ccccc3OC3(C)CCC1CC23 (stereo unspecified)	.	-5	-5
COc1ccc(-c2cnn(CCC(N)=O)c2)c(C)c1	.	0	47*
CS(=O)(=O)Nc1nc2n(n1)C(c1ccccc1)CC(c1ccc(Cl)cc1)=N2 (stereo unspecified)	.	0	66*
CCCN(Cc1cc(C)ccc1C)CC(O)Cc1ccccc1 (stereo unspecified)	62*	-5	3
CC(C)Nc1nnc(Sc2ncccc2C#N)s1	-8	-6	-2
CCOC=C(C#N)c1nc(C)cs1	.	-3	84*
C=CCN(CC#Cc1ccccc1)Cc1ncc[nH]1	-19	-3	2
CC(C)C(C(=O)O)n1c(O)c(C2=c3cc(Br)ccc3=NC2=O)sc1=S (stereo unspecified)	-1	-1	-1
Cc1cc(C=C2Sc3ccccc3N2C)cc(C)[n+]1N1CCN(C)CC1	.	9	47
N#CC(=Cc1ccc(OC(F)F)cc1)C(=O)O	49*	-2	0
Cc1cc(O)c(CN2CCN(C)CC2)c2c1C(=O)/C(=C/c1ccncc1)O2	-2	-3	26
O=C(O)c1cc2cc(Cl)ccc2[nH]1	9	6	-7
N#CCSc1sc2c(O)cc(=O)[nH]c2c1C#N	60*	2	2
Nc1nc(-c2cc(I)c(O)c(I)c2)cs1	102*	66*	-2
Cn1c(=O)[nH]c(=O)c2c1nc(N1CCN(Cc3cccc(Cl)c3)CC1)n2Cc1ccc(Cl)cc1	-4	-7	2
SMILES	mcGAS inh	hcGAS lum	NPYLR7 ag
Cc1nc(-c2ccccc2Cl)nc(N2CCC(N(C)CC(F)F)CC2)c1C	.	-10	2
CC=CCn1c(SCC(=O)OC)nc2c1c(=O)[nH]c(=O)n2C	-6	-2	6
COc1ccc(NC(=O)CCC(=O)N2CCc3ccccc3C2)cn1	-4	-4	-4
Oc1cc2c(cc1O)C1c3ccc(O)c(O)c3OCC1(O)C2 (stereo unspecified)	50*	-9	5
COC(=O)/C(C#N)=C/c1c(OC)[nH]c2ccccc12	.	1	-1
O=c1oc(-c2ccccc2O)nc2ccccc12	.	55*	3
CC1CC2(C)Oc3ccccc3C3OCC1(CO)C(C)C32 (stereo unspecified)	-6	0	43*
CN1CCc2c(sc(NC(=O)CN3C(=O)c4ccccc4C3=O)c2-c2nc3ccccc3s2)C1	-6	0	2
CC(=O)N1CCN(CC(=O)N2N=C(c3ccccc3F)CC2c2ccc(Cl)cc2)CC1 (stereo unspecified)	-4	-4	4
CC(=NCCCn1ccnc1)c1c(-c2ccccc2)[nH]n(-c2nc3ccccc3s2)c1=O	4	6	-4
CCOC(=O)c1sc(NC(=O)c2cc(C)no2)nc1C	-4	0	6
O=C(NCCc1ccccn1)C(C1CCCC1)N1CCN(C(=O)c2ccc(Cl)c(Cl)c2)CC1 (stereo unspecified)	-4	-4	-7
COc1cc(OC)c(OC)cc1C=C1N=C(c2cccc(C)c2)OC1=O	.	-6	3
CN(C)/C=C1\C(=O)N(c2c(Cl)cccc2Cl)c2cc(C=C(C#N)C#N)ccc21	.	-38	125*
COC(=O)CCCNC(=O)c1cc(S(=O)(=O)N(C)C)ccc1Cl	-2	1	-3
COc1ccc(/C=C/C(=O)c2ccc(O)cc2O)cc1	.	-1	-17
CCN(CC)CCCC(C)NC(=O)c1cc(-c2ccc(OC)cc2)nc2cc(-c3ccccc3)nn12 (stereo unspecified)	90*	91*	12
COC(=O)C1=C(C)NC(C)=C(C(=O)OC)C1c1cc(Cl)ccc1OC(F)F	-3	-2	1
CCSc1nc(N2CCOCC2)c2cnn(CCNC(=O)c3ccc(F)c(F)c3)c2n1	-8	3	0
CCc1cn[nH]c1C1CCCN(C(=O)c2csc(Cc3ccccc3)n2)C1 (stereo unspecified)	-13	55*	9
c1ccc(Cn2cc(CN3CCN(c4ccccn4)CC3)c(-c3cc4ccccc4o3)n2)cc1	-9	-8	27
Cn1ccnc1CN(C(=O)c1cc(-c2ccc(O)cc2)n[nH]1)C1CC1	-14	-2	6
CCCNc1nc2ccccn2c(=O)c1C=C1SC(=S)N(CC(C)C)C1=O	.	-13	2
O=C(N=Nc1c(O)[nH]c2ccc(Br)cc12)c1ccccc1O	-3	3	11
O=[N+]([O-])c1cc(S(=O)(=O)C(F)(F)F)ccc1Sc1nnnn1-c1ccccc1	12	-7	0
SMILES	mcGAS inh	hcGAS lum	NPYLR7 ag
COc1ccc(CN2C3CCC2CC(NC(=O)C24CC[C@@](C)(C(=O)O2)C4(C)C)C3)c(OC)c1 (stereo partly specified)	76*	-5	3
Cc1ccc(NC(=O)N(CC(=O)N(Cc2ccc(F)cc2)Cc2ccc(C)o2)CC2CCCO2)c(C)c1 (stereo unspecified)	-4	89*	-4
COc1ccc(-c2coc3cc(O)ccc3c2=O)c(O)c1O	68*	51*	.
O=C1NC(=O)C(=Cc2cccc(Cl)c2Cl)S1	.	-3	9
Cc1sc2nc(CSc3ccc(Br)cc3)nc(-n3ccnc3)c2c1C	.	-11	5
Cc1ccc(S(=O)(=O)NCCNc2ccc(Nc3ccccn3)nn2)cc1C	.	-10	14
CSc1nnc2c(n1)OC(c1cc(Br)c(OC(=O)c3ccc([N+](=O)[O-])cc3)c(Br)c1)Nc1ccccc1-2 (stereo unspecified)	42*	6	7
CCCCC(CC)CCC(CC(C)C)OS(=O)(=O)O (stereo unspecified)	.	42*	-5
CCOC(=O)C(c1ccc(OC)c(OC)c1)C1C=CC(NS(=O)(=O)c2ccc(-c3ccccc3)cc2)C1 (stereo unspecified)	-7	-9	10
O=C(CCl)N1CCN(c2cccc(Cl)c2)CC1	70*	-10	0
